PubChem BioAssay (NCI)
Compounds without any hit were thinned out: in the full panel of roughly 79,000, 15% have a hit. Calls of active or inactive are those of the source. Rule as the data show it: active = growth inhibition above about 70%; inactive = the rest.

Experiments:
[1] = NCI Yeast Anticancer Drug Screen. Data for the rad50 strain (AID 155);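 also: 0% = growth of vehicle-only cultures of the same strain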; details: S. cerevisiae rad50 strain growth inhibition, active compounds read high
How it was run: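 Genetically altered yeast (DNA repair pathway); compound treatment; growth inhibition vs vehicle ctrl.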

[2] = NCI Yeast Anticancer Drug Screen. Data for the mec2-1 strain (AID 157); details: S. cerevisiae mec2-1 strain, active compounds read high
How it was run: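 Cells of the genetically defined mec2-1 yeast strain are incubated with test compound. Inhibition of growth is calculated against vehicle-treated controls.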

[3] = NCI Yeast Anticancer Drug Screen. Data for the sgs1 mgt1 strain (AID 161);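 also: 0% = growth of cultures given vehicle only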; details: S. cerevisiae sgs1 mgt1 strain, active compounds read high
How it was run: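 Inhibition of yeast growth, normalised to vehicle-treated controls, is reported for a strain bearing genetic alterations in DNA damage repair.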

[4] = NCI Yeast Anticancer Drug Screen. Data for the cln2 rad14 strain (AID 165);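 also: 0% = growth equal to vehicle treated cultures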; details: S. cerevisiae cln2 rad14 strain, active compounds read high
How it was run: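 The screen exposed genetically defined yeast (cln2 rad14) to test compounds and scored growth inhibition relative to vehicle-treated controls.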

[5] = NCI Yeast Anticancer Drug Screen. Data for the bub3 strain (AID 167); details: S. cerevisiae bub3 mutant strain, active compounds read high
How it was run: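 Yeast carrying a defined mutation is treated with each compound, and growth is compared with that of vehicle-exposed cells to give inhibition.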

[6] = NCI Yeast Anticancer Drug Screen. Data for the mlh1 rad18 strain (AID 175); details: S. cerevisiae mlh1 rad18 strain growth inhibition, active compounds read high
How it was run: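 Compound-treated yeast growth, normalised to vehicle controls. Strain bears defined DNA repair mutations.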

[7] = at 5.0 µM (retest, dose inferred, filed as 0.5)
[8] = at 50.0 µM (retest, dose inferred, filed as 5.0)

Measured: growth inhibition

CC(C)Sc1nc(NC(=O)N(CCCl)N=O)cc(=O)[nH]1
inactive: [1]; [7] -12% | [1]; [8] 26% | [1]; at 50.0 µM 13.8% | [2]; [7] -4% | [2]; [8] 9% | [2]; at 50.0 µM -2% | [3]; [7] -12% | [3]; [8] 23% | [3]; at 50.0 µM 20.4% | [4]; [7] 8% | [4]; [8] 12% | [4]; at 50.0 µM 5.7% | [5]; [7] -1% | [5]; [8] 7% | [5]; at 50.0 µM 13.2% | [6]; [7] 2% | [6]; at 50.0 µM 23.8%
active: [6]; [8] 74%

CCCCCCCCCCCCNCCNCCN
inactive: [3]; [7] 25% | [5]; [7] 61%
active: [1]; [7] 99% | [1]; [8] 95% | [1]; at 50.0 µM 86.7% | [2]; [7] 99% | [2]; [8] 100% | [2]; at 50.0 µM 89.7% | [3]; [8] 96% | [3]; at 50.0 µM 91% | [4]; [7] 84% | [4]; [8] 97% | [4]; at 50.0 µM 85.6% | [5]; [8] 96% | [5]; at 50.0 µM 89% | [6]; [7] 100% | [6]; [8] 100% | [6]; at 50.0 µM 86.6%

CCCCCCCCCCCCCCCCCC(=O)OCCOCCO
inactive: [1]; [7] -12% | [1]; [8] -16% | [1]; at 50.0 µM -2.4% | [2]; [7] -22% | [2]; [8] -46% | [2]; at 50.0 µM -0.25% | [3]; [7] -10% | [3]; [8] -23% | [3]; at 50.0 µM -2.7% | [4]; [7] -33% | [4]; [8] -21% | [4]; at 50.0 µM 60.8% | [5]; [7] -27% | [5]; [8] -24% | [5]; at 50.0 µM -13.3% | [6]; [7] -28% | [6]; [8] -25% | [6]; at 50.0 µM -21.6%

O=c1c2ccccc2nc(-c2ccccc2)n1NC(=S)Nc1ccc(Cl)cc1[N+](=O)[O-]
active: [5]; at 50.0 µM 71.4%
inactive: [1]; [7] -3% | [1]; [8] 17% | [1]; at 50.0 µM 23.1% | [2]; [7] -7% | [2]; [8] 10% | [2]; at 50.0 µM -1.6% | [3]; [7] 4% | [3]; [8] 15% | [3]; at 50.0 µM 40.6% | [4]; [7] 8% | [4]; [8] 14% | [4]; at 50.0 µM -29.4% | [5]; [7] -5% | [5]; [8] 29% | [6]; [7] 2% | [6]; [8] 10% | [6]; at 50.0 µM 25.8%

O=C(O/N=C(/Cc1ccccc1)c1ccccc1)c1ccccc1
inactive: [1]; [7] -15% | [1]; [8] 63% | [2]; [7] -10% | [2]; at 50.0 µM 28.1% | [3]; [7] -1% | [4]; [7] -6% | [4]; at 50.0 µM 43.6% | [5]; [7] -17% | [5]; [8] 66% | [5]; at 50.0 µM 18.4% | [6]; [7] 3%
active: [1]; at 50.0 µM 90.3% | [2]; [8] 72% | [3]; [8] 76% | [3]; at 50.0 µM 88.8% | [4]; [8] 92% | [6]; [8] 87% | [6]; at 50.0 µM 93.2%

CCOC(=O)C(/C=N\C(=S)Nc1ccc(Cl)c(Cl)c1)=C(/O)c1ccccc1
active: [1]; at 50.0 µM 83.3% | [3]; at 50.0 µM 75.5% | [4]; at 50.0 µM 78.6% | [5]; at 50.0 µM 78.4% | [6]; at 50.0 µM 81.2%
inactive: [1]; [7] 2% | [1]; [8] 58% | [2]; [7] -3% | [2]; [8] 45% | [2]; at 50.0 µM 69% | [3]; [7] 11% | [3]; [8] 38% | [4]; [7] -8% | [4]; [8] 45% | [5]; [7] 12% | [5]; [8] 35% | [6]; [7] -9% | [6]; [8] 49%

Nc1nn2c(C(Br)Br)cc(C(Br)Br)nc2c1[N+](=O)[O-]
active: [1]; [7] 100% | [1]; [8] 100% | [1]; at 50.0 µM 99.5% | [2]; [7] 100% | [2]; [8] 100% | [2]; at 50.0 µM 99.5% | [3]; [7] 100% | [3]; [8] 100% | [3]; at 50.0 µM 99.5% | [4]; [7] 99% | [4]; [8] 99% | [4]; at 50.0 µM 99.4% | [5]; [7] 100% | [5]; [8] 100% | [5]; at 50.0 µM 99.5% | [6]; [7] 100% | [6]; [8] 100% | [6]; at 50.0 µM 99.5%

CCCOc1ccc(/C=N/NC(N)=S)cc1
active: [1]; [8] 73% | [3]; [8] 74% | [4]; at 50.0 µM 76.5% | [5]; [8] 70% | [6]; [8] 75%
inactive: [1]; [7] 16% | [1]; at 50.0 µM 42.1% | [2]; [7] 0% | [2]; [8] 50% | [2]; at 50.0 µM 59.5% | [3]; [7] 16% | [3]; at 50.0 µM 69.7% | [4]; [7] 7% | [4]; [8] 65% | [5]; [7] -72% | [5]; at 50.0 µM 63.7% | [6]; [7] 12% | [6]; at 50.0 µM 67.3%

C=C1CC(Cn2cc(C)c(=O)[nH]c2=O)(c2ccc(Cl)cc2)OC1=O (stereo not given)
active: [1]; [8] 82% | [2]; [8] 94% | [2]; at 50.0 µM 73.1% | [3]; [8] 85% | [3]; at 50.0 µM 74.2% | [5]; [8] 89% | [5]; at 50.0 µM 78.3% | [6]; [8] 91% | [6]; at 50.0 µM 85.3%
inactive: [1]; [7] -7% | [1]; at 50.0 µM 69.8% | [2]; [7] -11% | [3]; [7] -27% | [4]; [7] 13% | [4]; [8] 43% | [4]; at 50.0 µM 65% | [5]; [7] 8% | [6]; [7] 7%

CC(C)CCCOC(=O)c1cc([N+](=O)[O-])cc([N+](=O)[O-])c1
active: [3]; at 50.0 µM 96% | [5]; at 50.0 µM 72.6% | [6]; [8] 70% | [6]; at 50.0 µM 93.8%
inactive: [1]; [7] 12% | [1]; [8] 30% | [1]; at 50.0 µM 67.8% | [2]; [7] 2% | [2]; [8] 27% | [2]; at 50.0 µM 53.1% | [3]; [7] 5% | [3]; [8] 51% | [4]; [7] 3% | [4]; [8] 25% | [4]; at 50.0 µM 54.2% | [5]; [7] 0% | [5]; [8] 24% | [6]; [7] 3%
